# Source: PubChem
# LYPLA2 counter = LYPLA2 (human) inhibition in PME1 counter-screen; actives 0.38% (n = 320,000); inhibition, % at 5.9 µM; O95372; AID 2177; recombinant LYPLA2, FP-Rh probe fluorescence polarization;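 active means inhibition above the screen-wide mean plus 3 SD, limit set per campaign, cut at about 26% in these data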
# Target sequence (O95372 whole entry, looked up): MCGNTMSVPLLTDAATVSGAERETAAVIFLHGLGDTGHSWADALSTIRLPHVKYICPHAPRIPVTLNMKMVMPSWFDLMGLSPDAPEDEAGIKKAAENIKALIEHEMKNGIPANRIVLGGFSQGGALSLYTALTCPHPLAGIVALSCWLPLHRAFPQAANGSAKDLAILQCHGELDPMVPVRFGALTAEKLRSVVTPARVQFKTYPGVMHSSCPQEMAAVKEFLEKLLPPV
# GSTO1 counter = blocks human GSTO1 in RBBP9 counter-screen; P78417; recombinant GSTO1, activity-based probe fluorescence polarization; inhibition, % at 5.96 µM; actives 1.1% (n = 300,000);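 active means inhibition above the campaign mean inhibition plus 3 SD, cut at about 35% in these data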
# PAD4 inh = PAD4 (human) enzyme inhibition | Q9UM07 | recombinant PAD4, RCA probe fluorescence polarization | inhibition, % at 6.36 µM | actives 0.41% (n = 330,000);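 active means percent inhibition above a cutoff equal to the mean of all tested compounds plus 3 SD, cut at about 15% in these data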
# PME-1 primary = blocks human protein phosphatase methylesterase 1; Q9Y570; AID 2130; recombinant PME-1, FP-Rh probe fluorescence polarization; actives 0.53% (n = 320,000); inhibition, % at 5.9 µM;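 active means inhibition above the campaign mean of all compounds plus 3 SD, cut at about 26% in these data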;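 further: competitive labeling of PME-1 active site by serine hydrolase directed probe; inhibitors block probe labeling so polarization falls and inhibition rises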
# Fam108B counter = blocks mouse Fam108B hydrolase in RBBP9 counter-screen; AID 1947; inhibition, % at 9.51 µM; recombinant Fam108B, FP-Rh probe fluorescence polarization; actives 0.33% (n = 300,000);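 active means inhibition above the screen mean inhibition plus 3 SD, computed separately per campaign, cut at about 18% in these data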;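 further: inhibitors lower polarization as less probe binds the enzyme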
# LYPLA1 counter = LYPLA1 (human) inhibition in PME1 counter-screen; O75608; recombinant LYPLA1, FP-Rh probe fluorescence polarization; inhibition, % at 5.9 µM; actives 0.16% (n = 320,000); AID 2174;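 active means inhibition above the mean of all tested compounds plus 3 SD, set per campaign, cut at about 14% in these data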;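 further: inhibitors block serine hydrolase probe labeling of LYPLA1 so polarization falls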
# Target sequence (O75608 whole entry, looked up): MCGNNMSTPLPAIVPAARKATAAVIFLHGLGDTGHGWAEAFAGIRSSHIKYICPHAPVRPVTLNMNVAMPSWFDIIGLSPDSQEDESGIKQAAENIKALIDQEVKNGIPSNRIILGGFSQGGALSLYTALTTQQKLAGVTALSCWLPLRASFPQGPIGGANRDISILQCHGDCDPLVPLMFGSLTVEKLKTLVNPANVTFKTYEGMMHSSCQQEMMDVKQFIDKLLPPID
# PAD4 confirm = PAD4 (human) inhibition, confirmed; AID 488796; inhibition, % at 6.36 µM; actives 28% (n = 1,200); recombinant PAD4, RCA probe fluorescence polarization; shares compounds with PAD4 inh;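 active means mean inhibition across replicates above the hit cutoff set by the earlier primary screen, cut at about 15% in these data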;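 further: inhibitors block active-site labeling by the probe so polarization falls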
# Hits are given with their value; – = inactive; · = no result given. Rows were chosen to be rich in hits. Some 1.8% of all compounds tested hit in one or more screens of this group.
SMILES,LYPLA2 counter,GSTO1 counter,PAD4 inh,PME-1 primary,Fam108B counter,LYPLA1 counter,PAD4 confirm
O=C(O)CC(SCC(=O)Nc1ccc(Cl)c(S(=O)(=O)N2CCOCC2)c1)C(=O)O (stereo unspecified),–,–,21.3,–,–,–,–
CCCn1c(CN2CCN(C(=O)OCC)CC2)nc2cc(NC(=O)CC)ccc21,–,–,14.9,–,–,–,–
CCOC(=O)C[C@H]1c2ccc(C(F)(F)F)cc2S(=O)(=O)N1C(C)(C)C,–,–,–,–,–,–,·
Oc1[nH]c2ccc(Br)cc2c1N=NC(=S)Nc1ccc(F)cc1,–,–,–,–,–,–,·
O=C(N/N=C/c1ccncc1)c1cccc(N/N=C/c2ccncc2)c1,–,–,–,–,–,–,·
CC(C)Sc1nnc(NC(=O)c2ccc3c(c2)OCO3)s1,–,–,–,–,–,–,·
CCOc1cc(/C=C/C(=O)c2ccc(OC)c(CN3CCOCC3)c2)cc(Br)c1O,–,–,–,–,–,–,·
COc1ccc(C(=O)Nc2ccc(S(=O)(=O)Nc3cc(C)nc(C)n3)cc2)c(OC)c1,–,–,30.8,–,–,–,21.4
CS(=O)(=O)c1cccc(-c2nnc(NC(=O)c3ccc4ncsc4c3)o2)c1,–,–,–,–,–,–,·
O=C1C=C(Nc2ccc(F)cc2)c2ccccc2C1=O,–,·,40.2,–,·,–,38.5
Cc1nnc(N/N=C/c2ccc(Br)cc2)n1N,–,–,35.9,–,–,–,–
CCN1CC2=C(OC(N)=C(C#N)C2c2ccccc2)/C(=C\c2ccccc2)C1 (stereo unspecified),–,–,23.7,–,–,–,18.8
CCNC(=S)NNC(=O)c1csc(C)c1,–,–,92.7,–,–,–,–
COc1ccc(OCCCC(=O)Nc2ccc(S(=O)(=O)N3CCOCC3)cc2)cc1,–,·,–,–,·,–,·
COc1ccc(C2C(C#N)=C(N)Oc3c2c(C)nn3-c2ccccc2)cc1Cn1nc(C)c([N+](=O)[O-])c1C (stereo unspecified),–,–,41.9,–,–,–,–
CCC1(CC)NC(=O)N(CC(=O)OCC(=O)Nc2sccc2C#N)C1=O,–,–,–,–,–,–,·
O=C(CN(Cc1ccc(F)cc1)C(=O)CCC(=O)Nc1nccs1)NCC1CCCO1 (stereo unspecified),–,–,–,–,–,–,·
Cc1cc(SC#N)cc(C)c1NC(=O)CCl,–,65.7,25.3,–,–,–,–
COc1ccc(OCC(=O)Nc2ccc(NC(=O)c3cccs3)c(OC)c2)cc1,–,–,–,–,–,–,·
Cc1c(C(=O)O)cccc1-c1ccc(/C=C2/NC(=O)N(c3ccccc3)C2=O)o1,–,–,–,–,–,–,·
CS(=O)(=O)N1CCCC(C(=O)N2CCN(c3cccc(Cl)c3)CC2)C1 (stereo unspecified),–,–,–,–,–,–,·
Cc1ccnc(SCC(=O)O)n1,–,–,–,–,–,–,·
CCN(c1ccccc1)S(=O)(=O)c1ccc(C(=O)NNC(=O)c2ccccc2F)cc1,–,·,15.6,–,·,–,–
CCOc1ccc(C(=O)NC(=S)Nc2ccccc2OC)cc1[N+](=O)[O-],–,–,–,–,–,–,·
Cc1nn(-c2ccccc2)c2c1C(c1ccccc1)C(C#N)=C(N)O2 (stereo unspecified),–,37.1,61.3,–,–,–,–
SMILES,LYPLA2 counter,GSTO1 counter,PAD4 inh,PME-1 primary,Fam108B counter,LYPLA1 counter,PAD4 confirm
O=C(COC(=O)c1cc(-c2ccc(F)cc2)nc2ccccc12)NCC1CCCO1 (stereo unspecified),–,–,–,–,–,–,·
CC(=O)N1CCN(c2ccc(NCc3cccs3)cc2)CC1,–,–,17,–,–,–,–
CS(=O)(=O)c1cccc(C(=O)NCc2ccccc2)c1,–,–,34.7,–,–,–,–
Cc1cc(C)nc(NC(=O)c2c(F)c(F)c(F)c(C(=O)Nc3cc(C)cc(C)n3)c2F)c1,–,–,–,–,–,–,·
CC(=O)c1ccccc1NC(=O)COC(=O)CCC1CCCC1,·,·,–,·,·,·,·
CS(=O)(=O)c1ccccc1-c1nnc(NC(=O)c2ccc3ncsc3c2)o1,–,–,22.0,–,–,–,–
Cc1ccc(NC(=O)CCCN2C(=O)/C(=C/C=C/c3ccccc3)SC2=S)cc1,–,–,–,–,–,–,·
C=CCC[C@@H](Cc1ccc(F)cc1)C(=O)OC[C@H](C)NC(=O)[C@@H](CC=C)CC(=O)N[C@@H](CO)Cc1ccccc1,·,·,–,·,·,·,·
COC(=O)c1cccc(-n2sc3ccccc3c2=O)c1,–,·,55.3,–,·,–,46.5
COc1ccc(OC)c(NC(=O)Nc2nnc(N3CCCCC3C)s2)c1 (stereo unspecified),–,–,–,–,–,–,·
CC1CCN(C(=O)COC(=O)[C@H](C)NS(=O)(=O)/C=C/c2ccccc2)CC1,–,–,–,–,–,–,·
COc1ccc(CC(NC(C)=O)C(=O)NC2CCN(S(=O)(=O)c3ccc(NC(C)=O)cc3)CC2)c(OC)c1 (stereo unspecified),–,–,–,–,–,–,·
Cc1ccc(S(=O)(=O)N2CCOCC2)cc1C(=O)OCCOc1cccc(Cl)c1,–,–,–,–,–,–,·
O=C1c2ccccc2-c2cccc(C(=O)N3CCCCC3)c21,–,–,–,–,–,–,·
COc1ccc2c(C)cc3n[nH]c(=S)n3c2c1,–,–,22.2,–,–,–,15.7
COc1ccc(CCNC(=O)C2CCN(S(=O)(=O)c3ccc4c(c3)oc(=O)n4C)CC2)cc1OC,–,–,–,–,–,–,·
Clc1ccc(-c2ccc(C=Nc3ccc(N4CCOCC4)cc3)o2)cc1,–,–,30.8,–,–,–,–
COc1ccc(C2C(C#N)=C(N)N(N(C)C)C3=C2C(=O)CCC3)cc1 (stereo unspecified),–,–,90,–,–,–,–
CCCCN1C(=O)Nc2ccccc2S1=O (stereo unspecified),–,–,15.8,–,–,–,–
O=C(Nc1ccc(Cl)cc1)Nc1ccccc1Sc1ncc([N+](=O)[O-])s1,–,–,21.9,–,–,–,–
CSc1ccc(CNCc2ccco2)cc1,–,–,–,–,–,–,·
CCc1ccc(OCC(O)CN2CCN(c3ccccc3)CC2)cc1 (stereo unspecified),–,–,–,–,–,–,·
CSc1ccccc1NC(=O)c1ccc(N2CCCC2=O)cc1,–,·,–,–,·,–,·
Cc1nnc(N/N=C/c2ccc(-c3ccc(Br)cc3)o2)n1N,–,–,23.7,–,–,–,–
CCOC(=O)c1ccc(-n2[nH]c(-c3ccccc3)cc2=O)cc1,–,36.0,40.0,–,–,–,–
SMILES,LYPLA2 counter,GSTO1 counter,PAD4 inh,PME-1 primary,Fam108B counter,LYPLA1 counter,PAD4 confirm
CC(=O)Nc1ccc(N/C=C/C(=O)c2ccco2)cc1,–,–,–,–,–,–,·
CCC(C)(C)NC(=O)C(c1ccc(F)cc1)N(Cc1ccco1)C(=O)c1snc(C(N)=O)c1N (stereo unspecified),–,–,16.3,–,–,–,–
COc1ccc(C(=O)NNC(=S)NC(=O)c2cc(-c3ccccc3)nc3ccccc23)cc1,–,–,15.0,–,–,–,–
CCOc1ccc(N2C(=O)CC(Sc3ccccc3C(=O)O)C2=O)c([N+](=O)[O-])c1 (stereo unspecified),–,–,26.2,–,–,–,–
CC(=O)Nc1cccc(Oc2ncccc2[N+](=O)[O-])c1,–,–,–,–,–,–,·
O=C(NCc1n[nH]c(=S)n1-c1cccc(Cl)c1)c1ccc(S(=O)(=O)N2CCCC2)cc1,–,–,–,–,–,–,·
CC(C)CCNc1nc(N)c([N+](=O)[O-])c(N2CCCCCC2)n1,–,–,–,–,–,–,·
